# About 83,000 compounds went through this panel and 20% of them were active in at least one assay; those are over-represented in the sample as a whole.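 Activity criterion: percent growth below 10, measured after cells in 96-well plates were exposed to a single compound concentration for 48 hours.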 A number with no mark means an inactive call. The source made the active and inactive calls.
# Experiments:
# Test in all cases: NCI-60 one-dose screen, 48 h (100 = growth as untreated, 0 = no growth, -100 = all killed)
# SK-MEL-2 melanoma = conditions: 10 µM unless noted
# EKVX NSCLC = conditions: 10 µM unless noted
# UO-31 renal = conditions: 10 µM unless noted
# TK-10 renal = conditions: 10 µM unless noted
# ACHN renal = conditions: 10 µM unless noted
# CAKI-1 renal = conditions: 10 µM unless noted
# A498 renal = conditions: 10 µM
# RPMI-8226 leukemia = conditions: 10 µM unless noted
# OVCAR-8 ovarian = conditions: 10 µM unless noted
# OVCAR-5 ovarian = conditions: 10 µM unless noted
# OVCAR-4 ovarian = conditions: 10 µM unless noted
# SK-OV-3 ovarian = conditions: 10 µM unless noted
# IGROV1 ovarian = conditions: 10 µM unless noted
# OVCAR-3 ovarian = conditions: 10 µM unless noted
# HS 578T breast = conditions: 10 µM unless noted
# CCRF-CEM leukemia = conditions: 10 µM unless noted
# MOLT-4 leukemia = conditions: 10 µM unless noted
# SR leukemia = conditions: 10 µM unless noted
# HL-60(TB) leukemia = conditions: 10 µM unless noted
Structure (SMILES),growth (SK-MEL-2 melanoma),growth (EKVX NSCLC),growth (UO-31 renal),growth (TK-10 renal),growth (ACHN renal),growth (CAKI-1 renal),growth (A498 renal),growth (RPMI-8226 leukemia),growth (OVCAR-8 ovarian),growth (OVCAR-5 ovarian),growth (OVCAR-4 ovarian),growth (SK-OV-3 ovarian),growth (IGROV1 ovarian),growth (OVCAR-3 ovarian),growth (HS 578T breast),growth (CCRF-CEM leukemia),growth (MOLT-4 leukemia),growth (SR leukemia),growth (HL-60(TB) leukemia)
O=C1C=C2C(=CCOC2O)O1 (centres undefined),10.4%,103%,-11.6% (active),-37.2% (active),-18.7% (active),-13.2% (active),107%,-19.1% (active),-21.5% (active),41.5%,25.4%,100%,42.9%,-78.6% (active),50%,–,–,–,–
CC(C)OC(=O)[C@H](C)NP(=O)(Oc1ccccc1)C1CCCN(O)C1=O (some centres undefined),94.1%,93.4%,86.2%,99.5%,79.4%,104%,–,101%,106%,91.7%,107%,122%,90.6%,99.4%,92%,91.3%,93.7%,89.6%,–
CN1C(=O)N[C@H]2[C@@H]3NC(=O)c4ccc(Br)n4[C@@H]3C[C@]21O,-55.5% (active),-17.4% (active),9.15% (active),-16.7% (active),-24.6% (active),6.74% (active),-47.8% (active),-23.2% (active),-12.4% (active),-2.49% (active),-13.9% (active),-2.3% (active),-13.9% (active),-28.7% (active),-28.5% (active),-15% (active),-9.97% (active),–,-20% (active)
CCOP(=O)(Nc1ccc2c(c1)/C(=N/NC(N)=S)c1ccccc1-2)OCC,110%,92.9%,91.8%,104%,89.9%,97.4%,96.3%,93.5%,94.7%,–,96.9%,114%,132%,105%,82%,85.6%,92%,109%,–
O=C(CC1(O)C(=O)N(Cc2ccccc2)c2ccccc21)c1ccc(C(=O)NCC2CCC3(CC2)OOC2(CCCCC2)OO3)cc1 (centres undefined),6.18% (active),-63.3% (active),-81.2% (active),-93.2% (active),-87.7% (active),-90.4% (active),–,–,-14.8% (active),21%,-36.6% (active),54.3%,-41.8% (active),-82.4% (active),-6.26% (active),-41.2% (active),-49.9% (active),-49.3% (active),-67.4% (active)
O=C(N/N=C\c1ccc(N(CCCl)CCCl)cc1)c1cccc([N+](=O)[O-])c1,101%,88.6%,90.6%,99.2%,94.4%,–,118%,95.6%,–,–,87%,82.7%,76.8%,83.2%,64.2%,82.5%,89.7%,103%,–
CCOC(=O)[C@@H](C)C[C@H](Cc1ccccc1)NC(=O)c1csc([C@@H](C[C@H](C(C)C)N(C)C(=O)[C@@H](NC(=O)[C@H]2CCCCN2C)C(C)(C)CC)OC(C)=O)n1,2.19% (active),37.4%,7.43% (active),29.3%,2.48% (active),19.8%,–,-1.78% (active),10.6%,28%,–,26.9%,14.5%,2.01% (active),-9.16% (active),3.47% (active),13.5%,-4.98% (active),-33.4% (active)
CCC1CC(O)c2c(O)c3c(c(O)c2C1O)C(=O)c1cccc(O)c1C3=O (centres undefined) (tested in a mixture with another compound),-63% (active),-4.25% (active),-32.9% (active),-13.7% (active),-18.1% (active),0.243% (active),–,–,–,-78.2% (active),-21.6% (active),11.1%,-53.5% (active),-12% (active),–,-21.5% (active),-23.3% (active),-0.491% (active),-45.5% (active)
Cn1cc(-c2csc(-c3cn(CCCCN4CCCCC4)c4ccccc34)n2)c2cccnc21,37.9%,69.9%,-77.8% (active),50.2%,-96.4% (active),–,81%,-31.1% (active),–,96.8%,82.3%,87.6%,70.6%,-75.2% (active),61%,-11% (active),-55% (active),-49.5% (active),-62.3% (active)
C#Cc1ccc2c(c1)C(c1ccccc1F)=NCC(=O)N2C,19.4%,48.9%,72.5%,75.5%,56.9%,55.1%,–,71.9%,63.9%,85.5%,84.9%,34%,–,12.1%,64.1%,58.8%,42.8%,37.8%,–

# Source: PubChem BioAssay (NCI)
